Results on 65 molecules are retold here after the antibiotic and cytotoxicity screens of Wong et al. (2023).

Hit rate of the full screen: of about 39,000 compounds, about 3,300 (8.5%) were called active. The sample as a whole holds a higher share of actives than the screen did.

The subject of the test is HepG2. Put plainly: cytotoxicity call (relative viability < 0.9). The conditions noted are these: 10 µM.
With `Cc1cc(C)nc(NS(=O)(=O)c2ccc(NC(=O)c3cccn(OCc4ccc(F)cc4)c3=O)cc2)n1`, the cytotoxicity call is “inactive”. With `COc1ccc(S(=O)(=O)N(C)C[C@H]2OCCCC[C@H](C)Oc3ccc(NS(=O)(=O)c4cn(C)cn4)cc3C(=O)N([C@@H](C)CO)C[C@H]2C)cc1`, the cytotoxicity call was “inactive”. Next, `COc1ccc(C=CC(=O)c2ccccc2)cc1`: “active”. Next, `COc1ccc(NC(=O)Nc2ccc3c(c2)C(=O)N([C@@H](C)CO)C[C@H](C)[C@H](CN(C)CC2CCCCC2)OCCCC[C@H](C)O3)cc1`: “active”; `O=C(C1=C[C@H](c2csc3ccccc23)C[C@H](OCc2ccc(CO)cc2)O1)N1CCN(Cc2ccccc2)CC1`: “inactive”.

For the molecule `Cc1cccc2c3c(ccc12)C1=C(C(=O)C3=O)C(C)CO1` (stereo not given), the cytotoxicity call is “active”. To `C[C@@H]1CN([C@@H](C)CO)C(=O)c2cccc(NS(=O)(=O)c3ccc(F)cc3)c2O[C@H]1CN(C)CC1CC1` belongs “inactive”.

Consider `NC(Cc1c[nH]c2ccccc12)C(=O)O` (stereo not given), for which the cytotoxicity call was “inactive”. Next, `C=CC[C@@H](CC(=O)NCCO)C(=O)NC[C@H](OC(=O)[C@H](CC=C)CC(=O)OC(C)(C)C)c1ccccc1`: “inactive”; `C[C@H]1CN([C@@H](C)CO)C(=O)Cc2cc(NC(=O)Nc3cccc4ccccc34)ccc2O[C@@H]1CN(C)CC1CCCCC1`: “active”.

For `C[C@@H]1CN([C@H](C)CO)C(=O)c2cc(NC(=O)Cc3ccccc3)ccc2O[C@@H](C)CCCCO[C@H]1CN(C)S(=O)(=O)c1cccs1`, the cytotoxicity call was “inactive”.

Regarding `Cc1[nH]c(=O)[nH]c(=O)c1/C=C/C(=O)O`, the cytotoxicity call was “inactive”. Next, `COc1ccc(Oc2cc(NCCC(F)(F)F)c3ncc(-c4ccc(C(=O)NC5CC5)c(C)c4)n3n2)c(F)c1F`: “inactive”. Take `C[C@H](CO)N1C[C@H](C)[C@@H](CN(C)C(=O)CN2CCOCC2)Oc2ncc(C3=CCCCC3)cc2C1=O`: the cytotoxicity call is “inactive”. Next, `O=C(C[C@@H]1CC[C@@H]2[C@H](COC[C@H](O)CN2Cc2ccccc2F)O1)N[C@H]1CCN(Cc2ccccc2)C1`: “inactive”; `CN(C)C1CN(S(=O)(=O)CCC2CC2)C1`: “inactive”; `COc1ccc(CCN2C(=O)[C@@]3(c4ccc([N+](=O)[O-])cc4)CC(=O)N(C4CCCCC4)[C@@H]3c3ccc(CO)cc32)cc1`: “inactive”. In the case of `C[C@@H]1CN([C@@H](C)CO)C(=O)c2cc(NC(=O)c3ccncc3)ccc2O[C@@H](C)CCCCO[C@@H]1CN(C)S(C)(=O)=O`, the cytotoxicity call is “inactive”. With `Cc1cc(C2(c3cc(C)c(N)c(C)c3)CCCCC2)cc(C)c1N`, the cytotoxicity call was “active”. To `CNCCCN1c2ccccc2CCc2ccccc21.Cl` belongs “active”.

Turning to `COc1ccc(S(=O)(=O)N2C[C@@H](O)COC[C@H]3O[C@@H](CC(=O)N[C@@H]4CCN(Cc5ccccc5)C4)CC[C@@H]32)cc1`, the cytotoxicity call is “inactive”. For `C[n+]1ccc(/C2=C3\C=CC(=N3)/C(c3cc[n+](C)cc3)=c3/cc/c4[n]3[Fe][n]3c2ccc3/C(c2cc[n+](C)cc2)=C2/C=CC(=N2)\C=4c2cc[n+](C)cc2)cc1`, the cytotoxicity call is “active”. To `COc1ccc(C(=O)c2ccccc2)c(O)c1` belongs “inactive”. Next, `C[C@@H]1CCCCO[C@H](CN(C)Cc2ccc(C(F)(F)F)cc2)[C@@H](C)CN([C@H](C)CO)C(=O)c2cc(NC(=O)NC3CCCCC3)ccc2O1`: “active”; `C[C@H](CO)N1C[C@H](C)[C@H](CN(C)C(=O)c2cnccn2)Oc2ncc(/C=C/c3ccccc3)cc2C1=O`: “inactive”.

For the molecule `COc1ccc(C#Cc2ccc3c(c2)[C@]2(C(=O)N3)[C@H](c3ccccc3OCCO)N3[C@H](c4ccccc4)[C@H](c4ccccc4)OC(=O)[C@H]3[C@@H]2C(=O)N2CCc3cc(OC)c(OC)cc3C2)cc1`, the cytotoxicity call is “inactive”. To `C[C@H]1CN([C@@H](C)CO)C(=O)c2cccc(NC(=O)CCCCCC(=O)Nc3ccccc3N)c2O[C@@H]1CN(C)C(=O)Nc1ccc(F)cc1` belongs “inactive”. To `COc1ccc(CN(C)C[C@@H]2OCCCC[C@H](C)Oc3ccc(NC(=O)Nc4ccc(C(F)(F)F)cc4)cc3C(=O)N([C@@H](C)CO)C[C@H]2C)cc1` belongs “active”. Next, `CO[C@H](C(=O)[C@@H](O)[C@@H](C)O)[C@H]1Cc2cc3cc(O[C@H]4C[C@@H](O[C@H]5C[C@@H](O)[C@@H](O)[C@@H](C)O5)[C@@H](O)[C@@H](C)O4)c(C)c(O)c3c(O)c2C(=O)[C@@H]1O[C@H]1C[C@@H](O[C@H]2C[C@@H](O[C@H]3C[C@@](C)(O)[C@@H](O)[C@@H](C)O3)[C@@H](O)[C@@H](C)O2)[C@@H](O)[C@@H](C)O1`: “active”; `CC(C)NC(=O)Nc1ccc2c(c1)CC(=O)N([C@@H](C)CO)C[C@@H](C)[C@@H](CN(C)S(=O)(=O)c1ccc(Cl)cc1)O2`: “inactive”. For `C[C@@H]1CN([C@H](C)CO)C(=O)c2cc(NC(=O)NC3CCCCC3)ccc2O[C@@H](C)CCCCO[C@H]1CN(C)C(=O)Nc1ccc(F)cc1`, the cytotoxicity call was “inactive”.

`C[C@@H]1CN([C@@H](C)CO)C(=O)c2cc(NC(=O)CCN3CCOCC3)ccc2O[C@@H]1CN(C)Cc1ccccc1`: the cytotoxicity call was “inactive”.

As to `C[C@H]1CN([C@@H](C)CO)C(=O)Cc2cc(NC(=O)Nc3ccc4c(c3)OCO4)ccc2O[C@H]1CN(C)Cc1ccc(Cl)c(Cl)c1`, the cytotoxicity call was “active”. Consider `C[C@@H]1CCCCO[C@H](CN(C)S(=O)(=O)c2cccs2)[C@H](C)CN([C@H](C)CO)C(=O)c2cc(NS(=O)(=O)c3ccc(Cl)cc3)ccc2O1`, for which the cytotoxicity call was “inactive”. To `COc1c(C)c2c(c(O)c1CC=C(C)CCC(=O)O)C(=O)OC2` belongs “active”; to `C[C@H]1CN([C@@H](C)CO)S(=O)(=O)c2ccc(C#CC3(O)CCCC3)cc2O[C@H]1CN(C)C(=O)c1ccncc1`, “inactive”; to `COCC#Cc1ccc2c(c1)O[C@@H](CN(C)S(=O)(=O)c1ccc(C)cc1)[C@H](C)CN([C@@H](C)CO)S2(=O)=O`, “inactive”.

Turning to `C[C@@H]1CN([C@H](C)CO)C(=O)Cc2cc(NC(=O)Cc3cn(C)c4ccccc34)ccc2O[C@@H]1CN(C)S(=O)(=O)c1cn(C)cn1`, the cytotoxicity call was “inactive”.

With `CC(C)CC#Cc1ccc2c(c1)O[C@H](CN(C)Cc1cncnc1)[C@@H](C)CN([C@H](C)CO)S2(=O)=O`, the cytotoxicity call was “inactive”. To `C[C@H]1CN([C@@H](C)CO)C(=O)c2cc(NC(=O)CCCN(C)C)ccc2O[C@H]1CN(C)Cc1ccccc1` belongs “inactive”. Next, `Cc1noc(C)c1NC(=O)Nc1ccc2c(c1)C(=O)N([C@@H](C)CO)C[C@H](C)[C@@H](CN(C)S(=O)(=O)c1cccs1)OCCCC[C@H](C)O2`: “inactive”; `CCCNC(=O)N1C[C@]2(CN(C2)S(=O)(=O)c2cccc(c2)OC)c2c(n(c3cc(ccc23)OC)C)[C@@H]1CO`: “inactive”; `COc1ccc(COC[C@]23N=C4SCc5ccccc5CN4[C@H](c4ccccc4O2)[C@H]3CO[Si](C)(C)C(C)(C)C)cc1`: “inactive”. Next, `Cc1noc(C)c1S(=O)(=O)Nc1ccc2c(c1)C(=O)N([C@H](C)CO)C[C@@H](C)[C@H](CN(C)CC1CCCCC1)OCCCC[C@@H](C)O2`: “inactive”; `C[C@H](CO)N1C[C@H](C)[C@H](CN(C)Cc2ccc(C(F)(F)F)cc2)OCCCC[C@H](C)Oc2ccc(N(C)C)cc2C1=O`: “inactive”. For `O=C(O)c1ccc(OC[C@@H](O)CO[C@H](COc2ccc(C(=O)O)cc2)Cn2c3ccccc3c3ccccc32)cc1`, the cytotoxicity call is “inactive”. To `C[C@@H]1CN([C@@H](C)CO)C(=O)c2cc(NC(=O)c3ccncc3)ccc2O[C@@H]1CN(C)Cc1ccncc1` belongs “inactive”; to `CCOC(=O)N1CCN(C(=O)CN(C)S(=O)(=O)c2ccc3c(c2)c(=O)n(C)c(=O)n3C)CC1`, “inactive”; to `CCS(=O)(=O)N1C[C@]2(CN(C2)C(=O)Nc2ccc(cc2)F)c2c(n(c3cc(ccc23)OC)C)[C@H]1CO`, “inactive”. To `Cc1noc(C)c1NC(=O)N[C@@H]1CC[C@@H](CC(=O)NCCCN(C)C)O[C@@H]1CO` belongs “inactive”. Consider `C[C@H]1CN([C@@H](C)CO)C(=O)c2cccc(NC(=O)Nc3ccc(F)cc3)c2O[C@@H]1CN(C)C(=O)Nc1ccc(C(F)(F)F)cc1`, for which the cytotoxicity call is “inactive”.

`C[C@@H]1CCCCO[C@@H](CN(C)Cc2ccc(C(F)(F)F)cc2)[C@H](C)CN([C@@H](C)CO)C(=O)c2cc(NC(=O)Nc3ccc(F)cc3)ccc2O1`: the cytotoxicity call is “inactive”.

Consider `C[C@H]1CN([C@@H](C)CO)C(=O)c2cccc(NC(=O)Nc3ccc(C(F)(F)F)cc3)c2O[C@@H]1CN(C)CC1CCCCC1`, for which the cytotoxicity call is “active”.

In the case of `COc1ccc(NC(=O)N(C)C[C@H]2Oc3ccc(NC(=O)Cn4cnnn4)cc3CC(=O)N([C@H](C)CO)C[C@H]2C)cc1`, the cytotoxicity call was “inactive”. Next, `CO[C@H](C(=O)N(C)C[C@@H]1OCc2ccccc2-c2c(n(C)c3ccccc23)C(=O)N([C@H](C)CO)C[C@H]1C)c1ccccc1`: “inactive”. For `C[C@H](CO)N1C[C@H](C)[C@@H](CN(C)S(=O)(=O)c2ccc(F)cc2)Oc2ncc(Br)cc2C1=O`, the cytotoxicity call was “inactive”. Next, `CCCN(C)C[C@@H]1OCCCC[C@H](C)Oc2ccc(NC(=O)Nc3ccc4c(c3)OCO4)cc2C(=O)N([C@H](C)CO)C[C@@H]1C`: “inactive”; `C[C@@H]1CN([C@H](C)CO)C(=O)c2cc(NC(=O)Nc3ccc(C(F)(F)F)cc3)ccc2O[C@H]1CN(C)Cc1ccc2c(c1)OCO2`: “inactive”; `C[C@@H]1CN([C@H](C)CO)C(=O)c2cc(NC(=O)Nc3ccc(C(F)(F)F)cc3)ccc2O[C@@H](C)CCCCO[C@@H]1CN(C)Cc1ccncc1`: “active”.

As for `COc1ccc(C#Cc2ccc3c(c2)O[C@@H](CN(C)C(=O)CN2CCOCC2)[C@H](C)CN([C@H](C)CO)S3(=O)=O)cc1`, the cytotoxicity call was “inactive”.

As to `C[C@H]1CN([C@@H](C)CO)C(=O)Cc2cc(NC(=O)CCN3CCOCC3)ccc2O[C@H]1CN(C)S(=O)(=O)c1ccc(Cl)cc1`, the cytotoxicity call is “inactive”. Consider `CC(C)NC(=O)Nc1cccc2c1O[C@@H](CN(C)S(=O)(=O)c1ccc(Cl)cc1)[C@@H](C)CN([C@H](C)CO)C2=O`, for which the cytotoxicity call is “inactive”. Take `COc1ccccc1CNC(=O)C[C@@H]1C[C@@H]2c3cc(NC(=O)NC4CCCC4)ccc3O[C@@H]2[C@@H](CO)O1`: the cytotoxicity call is “inactive”. Next, `C[C@@H]1CN([C@H](C)CO)C(=O)c2cc(C3=CCCC3)cnc2O[C@@H]1CN(C)C(=O)Nc1ccc(C(F)(F)F)cc1`: “active”; `Cc1ccc(S(=O)(=O)N(C)C[C@H]2OCCCC[C@@H](C)Oc3ccc(NC(=O)NC4CCCCC4)cc3C(=O)N([C@@H](C)CO)C[C@@H]2C)cc1`: “active”.
